Data from PubChem BioAssay AID1508608 (The Scripps Research Institute Molecular Screening Center, 2020).
About 20 (0.9%) of roughly 2,300 compounds were called active. The full list was thinned out, with actives kept by preference. Unmarked numbers belong to inactive results.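 The calls were made as follows: active = mean activation across replicates above 26.72%, the hit cutoff set for this confirmation screen; inactive = the rest.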

molecular target: G-protein coupled receptor 151 (Homo sapiens) (UniProt Q8TDV0); assay: GPR151 activators, triplicate retest, confirmation, cell-based, PathHunter beta-arrestin, luminescence, set 2 (AID 1508608); details: GPR151 PathHunter beta-arrestin cells, 90 min, at 11.2 µM, stronger effect = higher value, 100% = signal from added EA reagent;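 also: 0% = plate median of compound wells and 100% = EA reagent high control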
Sequence (Q8TDV0 whole entry, looked up): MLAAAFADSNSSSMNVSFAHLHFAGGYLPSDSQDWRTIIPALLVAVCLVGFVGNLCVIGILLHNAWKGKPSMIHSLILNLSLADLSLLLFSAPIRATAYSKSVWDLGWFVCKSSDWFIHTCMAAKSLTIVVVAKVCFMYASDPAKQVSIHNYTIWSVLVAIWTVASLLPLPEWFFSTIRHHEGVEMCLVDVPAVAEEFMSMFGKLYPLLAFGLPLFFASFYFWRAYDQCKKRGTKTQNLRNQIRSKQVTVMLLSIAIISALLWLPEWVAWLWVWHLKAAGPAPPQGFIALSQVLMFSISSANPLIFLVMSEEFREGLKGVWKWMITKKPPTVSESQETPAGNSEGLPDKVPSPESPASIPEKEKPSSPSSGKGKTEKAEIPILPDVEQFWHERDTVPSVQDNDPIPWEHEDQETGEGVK

| SMILES | activation |
| --- | --- |
| O=c1/c(=C\c2ccccc2Cl)sc2nc3ccccc3n12 | -1.37% |
| COc1cccc(CC(=O)NCC2CC(Cc3ccc(F)cc3)=NO2)c1 (stereo unspecified) | -4.37% |
| CCC(C)NC(=O)CSc1nnc(-c2ccc(C)cc2)c(-c2ccc(C)cc2)n1 (stereo unspecified) | 6.79% |
| Cc1nn(-c2ccccc2)c(Cl)c1/C=N\O | 1.25% |
| CCN(c1ccccc1)c1ncnc2c1cnn2-c1ccc(Cl)cc1 | 5.9% |
| COc1ccc(C)cc1NC(=O)c1sc2ncn(CC(=O)Nc3ccc(C)c(Cl)c3)c(=O)c2c1C | -0.16% |
| O=C(Nc1cc(C(F)(F)F)ccc1Cl)c1ccc(C(=O)C(=O)c2ccccc2)cc1 | -1.66% |
| Cc1ccc2c(c1)NC(C)(C)c1ssc(=Nc3ccc(S(=O)(=O)Nc4nccc(C)n4)cc3)c1-2 | 6.63% |
| CCOC(=O)C1=C(C)N=c2s/c(=C\c3cc(C)n(-c4ccc(C(=O)OCC)cc4)c3C)c(=O)n2C1c1ccc(OC)c(OC)c1 (stereo unspecified) | 1.8% |
| COc1ccc(CC2(C)OC(c3ccc(C)c([N+](=O)[O-])c3)=NN2C(C)=O)cc1 (stereo unspecified) | -3.14% |
| Cc1ccc(-c2nc3ncccn3c2NC2CCCCC2)o1 | -5.26% |
| COc1ccc(/C=c2\sc3ncnn3c2=O)c(OC)c1 | 1.55% |
| COc1ccc(C(=O)N(c2ccc(C)cc2)S(=O)(=O)c2ccc(C)cc2)cc1OC | 6.29% |
| O=[N+]([O-])c1ccc2nc(SCc3ccc(I)cc3)sc2c1 | 3.08% |
| O=C(c1ccco1)N1CCN(C(=O)C2(S(=O)(=O)c3ccc(Cl)cc3)CC2)CC1 | 4.46% |
| OCCC1CN(Cc2ccc3nonc3c2)CCN1Cc1ccc(F)c(F)c1 (stereo unspecified) | 11.5% |
| Cc1ccc(NC(=O)/C(=C\c2ccco2)NC(=O)c2cccc(C)c2)cc1 | 0.99% |
| CCCCc1ccc(C2=N/C(=C\c3ccc(F)cc3)C(=O)N2c2ccc(Cl)cc2C)cc1 | -6.96% |
| CC1=C(C(=O)OCC(C)C)C(c2ccc(Cl)cc2Cl)NC(=O)N1 (stereo unspecified) | 1.8% |
| CCC(C)NC(=O)c1cc(=O)[nH]c2ccc(Br)cc12 (stereo unspecified) | 88.5% (active) |
| COc1ccc(-c2nc(-c3ccc(NC(=O)c4ccc(Br)o4)cc3)no2)cc1OC | 7.05% |

| SMILES | activation |
| --- | --- |
| COc1ccc(C(=O)NC(C)c2csc(C)n2)cc1OC1CCN(C(C)=O)CC1 (stereo unspecified) | 1.6% |
| CCOC(=O)c1c(NC(=O)c2ccc(Cl)cc2Cl)sc(C(=O)Nc2ccccc2F)c1C | -10.1% |
| CCCOc1ccc(C2C3=C(CC(C)(C)CC3=O)N(CC(=O)O)C3=C2C(=O)CC(C)(C)C3)cc1OCC | 4.15% |
| COc1ccc(NC(=O)c2cc3c(CO)cnc(C)c3oc2=N)cc1Cl | -0.43% |
| CCc1ccc(C2=CC(c3ccc(OC)c(OC)c3)n3ncnc3N2)cc1 (stereo unspecified) | 0.38% |
| CC(=O)N1CCc2cc(Br)cc(S(=O)(=O)Nc3ccc(C)cc3C)c21 | -9.66% |
| Cc1cc(Nc2ccc(N3CCOCC3)cc2)nc(Nc2ccc(-n3ccnc3)cc2)n1 | 17.5% |
| O=C(NCCCN1CCCC1)C(=O)Nc1ccc2nc3n(c(=O)c2c1)CCCCC3 | -2.06% |
| COc1ccc(CCNc2cc(C)nc(Nc3ccc(-n4ccnc4)cc3)n2)cc1 | 41.2% (active) |
| CCOC(=O)c1ccc(CN(Cc2c(Cl)cccc2Cl)S(=O)(=O)c2cccc([N+](=O)[O-])c2)cc1 | 0.8% |
| CCCc1cc(=O)n2[nH]c(NCc3cccc(OC)c3)nc2n1 | -0.18% |
| O=C(O)CNC(=O)/C=C/c1ccccc1Cl | -5.28% |
| COc1ccc(S(=O)(=O)NC(N)=NCCc2ccccc2OC)cc1 | 0.59% |
| O=C(Nc1nc2c(s1)-c1cccc3cccc-2c13)C1CC1 | -2.94% |
| Cc1nnc(Nc2cccc(F)c2)[nH]c1=O | -3.86% |
| N#Cc1c(-c2ccccc2)cc(-c2cccs2)nc1SC1CCCCC1O (stereo unspecified) | 4.8% |
| O=c1ccc(=O)n(CN(c2ccccc2)c2ccccc2)[nH]1 | 4.24% |
| Cc1ccc(-n2ncc3c(NCc4ccco4)ncnc32)c(C)c1 | 2.13% |
| CC[n+]1c(/C=C2\Sc3ccc(C)cc3N2CCO)ccc2ccccc21 | 31.2% (active) |
| COc1cc(/C=C/c2[nH]c(=O)[nH]c(=O)c2[N+](=O)[O-])ccc1OC(C)C | -3.99% |
